# Records with an inconclusive call do not appear. Where a call stands in place of a potency, no number is given. The source made the active and inactive calls. Unless noted, calls follow the shape of the dose curve; as a rule, active = well fitted activation curve with a large enough effect in the repeat runs; inconclusive = weak or mixed curves; inactive = flat fitted curve, though single readings scatter.
# Biological target: Androgen receptor (Homo sapiens) (UniProt P10275)
# Assay: qHTS assay to identify small molecule antagonists of the androgen receptor (AR) signaling pathway (AID 743035; active = well fitted inhibition curve with a large enough effect in the signal ratio in the repeat runs, not every such curve was filed as active; the % refers to the signal ratio; also: potency is read from the fitted curve at half-maximal effect)
# Conditions: HEK293 AR-UAS-bla, R1881-stimulated, beta-lactamase FRET, 16 h; series mostly up to 58.5 µM
# Method in brief: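 Quantitative HTS of the Tox21 10K library used HEK293 AR-UAS-bla cells stimulated with R1881 alongside compound for 16 h at 37C, followed by beta-lactamase FRET detection (LiveBLAzer B/G, 2 h, RT).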
# Chain of Androgen receptor (Homo sapiens) (P10275 whole entry, looked up): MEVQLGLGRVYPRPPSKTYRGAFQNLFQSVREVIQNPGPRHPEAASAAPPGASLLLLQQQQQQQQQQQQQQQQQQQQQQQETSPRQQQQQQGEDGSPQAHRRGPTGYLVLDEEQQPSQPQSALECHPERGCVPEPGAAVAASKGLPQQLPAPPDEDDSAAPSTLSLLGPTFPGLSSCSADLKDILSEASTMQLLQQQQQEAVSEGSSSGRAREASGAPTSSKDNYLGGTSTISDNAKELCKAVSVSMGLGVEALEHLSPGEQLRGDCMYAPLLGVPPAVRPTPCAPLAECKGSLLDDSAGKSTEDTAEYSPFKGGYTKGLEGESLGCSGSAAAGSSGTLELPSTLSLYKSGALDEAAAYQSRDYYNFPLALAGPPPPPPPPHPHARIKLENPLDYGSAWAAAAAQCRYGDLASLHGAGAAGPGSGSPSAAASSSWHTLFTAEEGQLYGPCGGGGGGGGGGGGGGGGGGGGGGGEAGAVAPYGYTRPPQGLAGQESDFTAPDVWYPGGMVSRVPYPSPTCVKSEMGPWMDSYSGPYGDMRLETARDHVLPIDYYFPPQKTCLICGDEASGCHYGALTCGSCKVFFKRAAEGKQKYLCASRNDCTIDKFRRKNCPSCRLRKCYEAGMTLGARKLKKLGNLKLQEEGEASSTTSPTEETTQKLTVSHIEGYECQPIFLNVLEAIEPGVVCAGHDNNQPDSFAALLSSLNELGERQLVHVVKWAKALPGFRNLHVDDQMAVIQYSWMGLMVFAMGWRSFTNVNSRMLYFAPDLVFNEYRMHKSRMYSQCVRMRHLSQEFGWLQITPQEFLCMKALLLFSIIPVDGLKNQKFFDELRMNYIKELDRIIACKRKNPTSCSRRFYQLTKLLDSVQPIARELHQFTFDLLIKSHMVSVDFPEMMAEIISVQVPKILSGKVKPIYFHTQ
row,Compound,Potency
1,O=C1OC(CN2CCOCC2)CN1/N=C/c1ccc([N+](=O)[O-])o1 (configuration not stated),inactive
2,CC(COCCO)OCCO (configuration not stated),inactive
3,COc1ccc(S(=O)(=O)N2C(=O)[C@@](c3ccccc3OC)(N3C[C@H](O)C[C@H]3C(=O)N(C)C)c3cc(Cl)ccc32)c(OC)c1,17.4 µM (active)
4,CC(C)CC(=O)C1C(=O)c2ccccc2C1=O,49 µM (active)
5,CCCCCCCCCCCCCCCCOS(=O)(=O)O,inactive
6,CN1CCN(C(c2ccccc2)c2ccccc2)CC1,inactive
7,Cc1nn(C)c(Oc2ccccc2)c1/C=N/OCc1ccc(C(=O)OC(C)(C)C)cc1,0.123 µM (active)

# Biological target: Androgen receptor (Homo sapiens) (UniProt P10275)
# Assay: qHTS assay to identify small molecule agonists of the androgen receptor (AR) signaling pathway (AID 743036; active = well fitted activation curve with a large enough effect in the signal ratio in the repeat runs, with a control signal flat, not every such curve was filed as active; the % refers to the signal ratio)
# Conditions: HEK293 AR-UAS-bla GripTite, beta-lactamase FRET ratio, 16 h; series mostly up to 62.4 µM
# Method in brief: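 Activation was read as beta-lactamase FRET signal from LiveBLAzer B/G substrate, added for 2 h at room temperature. Before that, GeneBLAzer AR-UAS-bla GripTite (HEK293) cells had 16 h compound exposure at 37C.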
row,Compound,Potency
1,O=C1OC(CN2CCOCC2)CN1/N=C/c1ccc([N+](=O)[O-])o1 (configuration not stated),inactive
2,CC(COCCO)OCCO (configuration not stated),inactive
3,C[C@@H]1C[C@H]2O[C@@]3(O[C@@H]2C(C)(C)O)[C@H](O)[C@@]2(C)[C@@H]4CC[C@H]5C(C)(C)[C@@H](O[C@@H]6OC[C@@H](O)[C@H](O)[C@H]6O)CC[C@@]56C[C@@]46CC[C@]2(C)[C@@H]13,inactive
4,CC(C)CC(=O)C1C(=O)c2ccccc2C1=O,inactive
5,CCCCCCCCCCCCCCCCOS(=O)(=O)O,inactive
6,CN1CCN(C(c2ccccc2)c2ccccc2)CC1,inactive
7,Cc1nn(C)c(Oc2ccccc2)c1/C=N/OCc1ccc(C(=O)OC(C)(C)C)cc1,inactive

# Biological target: Androgen receptor (Homo sapiens) (UniProt P10275)
# Assay: qHTS assay to identify small molecule agonists of the androgen receptor (AR) signaling pathway using the MDA cell line (AID 743040; also: nearly all actives have a fitted effect of over 20% in size)
# Conditions: MDA-kb2 AR-luc cells, MMTV luciferase, 16 h; series mostly up to 70.3 µM
# Method in brief: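 Stable MMTV-luciferase reporter in MDA-kb2 cells; note the promoter carries GR as well as AR response elements. 16 h compound treatment, 37C, 0% CO2; ONE-Glo luminescence endpoint.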
row,Compound,Potency
1,O=C1OC(CN2CCOCC2)CN1/N=C/c1ccc([N+](=O)[O-])o1 (configuration not stated),inactive
2,CC(COCCO)OCCO (configuration not stated),inactive
3,C[C@@H]1C[C@H]2O[C@@]3(O[C@@H]2C(C)(C)O)[C@H](O)[C@@]2(C)[C@@H]4CC[C@H]5C(C)(C)[C@@H](O[C@@H]6OC[C@@H](O)[C@H](O)[C@H]6O)CC[C@@]56C[C@@]46CC[C@]2(C)[C@@H]13,inactive
4,COc1ccc(S(=O)(=O)N2C(=O)[C@@](c3ccccc3OC)(N3C[C@H](O)C[C@H]3C(=O)N(C)C)c3cc(Cl)ccc32)c(OC)c1,inactive
5,CC(C)CC(=O)C1C(=O)c2ccccc2C1=O,inactive
6,CCCCCCCCCCCCCCCCOS(=O)(=O)O,inactive
7,CN1CCN(C(c2ccccc2)c2ccccc2)CC1,inactive
8,Cc1nn(C)c(Oc2ccccc2)c1/C=N/OCc1ccc(C(=O)OC(C)(C)C)cc1,inactive

# Reference: PubChem BioAssay (Tox21)
